# JMJD2E inh – qHTS Assay for Inhibitors of Human Jumonji Domain Containing 2E (JMJD2E); Potency, µM (top dose mostly 57.1 µM), for the others: at the highest dose activity change, negative = inhibition, usual class: inhibitors; AID 2147, 2009; hit rate 1.6% among 230,000; JMJD2E catalytic domain, FDH-coupled NADH fluorescence (FDH is formaldehyde dehydrogenase);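 also: 0% = wells with enzyme and -100% = buffer wells without enzyme; nearly all actives have a fitted effect of over 50% in size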
# HPGD block – qHTS Assay for Inhibitors of HPGD (15-Hydroxyprostaglandin Dehydrogenase); hit rate 4.3% among 150,000; 15-hydroxyprostaglandin dehydrogenase [NAD(+)] (Homo sapiens), P15428; purified HPGD, NADH fluorescence kinetic, PGE2 substrate; Potency, µM, without a hit: at the top dose activity change, negative = inhibition, usual class: inhibitors
#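 20 nM HPGD preincubated 15 min at room temperature with compound in 50 mM Tris-HCl pH 8, 0.01% Tween 20. Started with 1 mM NAD+ and 30 uM prostaglandin E2; NADH fluorescence (360/450 nm) read 5 times over 30-s intervals, last minus first.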
# ALDH1A1 inh – qHTS Assay for Inhibitors of Aldehyde Dehydrogenase 1 (ALDH1A1); AID 1030, 2008; Aldehyde dehydrogenase 1A1 (Homo sapiens), P00352; hit rate 7.3% among 220,000; Purified ALDH1A1, NADH fluorescence, propionaldehyde substrate; Potency, µM (highest dose often 75.3 µM), for the others: top-dose activity, negative = inhibition, most hits filed as inhibitors;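 also: plate controls were no enzyme wells and a reference inhibitor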
# Target sequence (P00352 whole entry, looked up): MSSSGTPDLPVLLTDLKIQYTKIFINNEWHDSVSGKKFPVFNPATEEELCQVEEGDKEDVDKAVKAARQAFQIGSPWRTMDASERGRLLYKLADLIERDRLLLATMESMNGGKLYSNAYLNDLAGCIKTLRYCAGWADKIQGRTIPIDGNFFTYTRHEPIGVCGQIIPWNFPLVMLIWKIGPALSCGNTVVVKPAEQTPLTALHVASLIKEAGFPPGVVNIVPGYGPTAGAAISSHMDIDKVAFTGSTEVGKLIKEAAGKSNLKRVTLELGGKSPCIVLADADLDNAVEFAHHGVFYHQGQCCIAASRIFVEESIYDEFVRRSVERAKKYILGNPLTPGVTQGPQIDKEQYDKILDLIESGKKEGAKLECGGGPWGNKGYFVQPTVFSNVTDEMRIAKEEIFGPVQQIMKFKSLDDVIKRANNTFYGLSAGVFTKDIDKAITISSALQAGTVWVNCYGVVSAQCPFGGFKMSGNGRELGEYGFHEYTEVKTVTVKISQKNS
# Tau fluor cs – Counterscreen qHTS for Inhibitors of Tau Fibril Formation, Fluorescence Polarization | tau K18 P301L Alexa594 fluorescence, heparin fibrillization | Potency, µM (highest dose often 57.7 µM), inactives show top-dose activity change, negative = decrease | hit rate 0.93% among 280,000; active = well fitted curve in the direction sought with a large enough effect; inconclusive = small, poorly fitted or top-dose-only effect, or another doubt; inactive = no such curve, though single readings can be large; an effect the other way counts as inactive or inconclusive; also: nearly all actives have a fitted effect of over 55% in size
#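 Human tau K18 P301L (15 uM unlabeled, 0.24 uM Alexa 594-labeled) in 100 mM sodium acetate pH 7 with 20 uM heparin, 6 hr at 37 C. ThT 30 uM added, 1 hr ambient; Alexa 594 FP and total fluorescence read at 555/632 nm.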
# Tau ThT inhib – qHTS for Inhibitors of Tau Fibril Formation, Thioflavin T Binding; Microtubule-associated protein tau (Homo sapiens), P10636; recombinant tau K18 P301L, heparin-induced fibrillization, ThT fluorescence; Potency, µM (doses to about 57.4 µM), for the others: at the top dose activity, negative = inhibition, usual class: inhibitors; hit rate 2.1% among 270,000; AID 1460, 2008; active = well fitted curve in the direction sought with a large enough effect; inconclusive = small, poorly fitted or top-dose-only effect, or another doubt; inactive = no such curve, though single readings can be large; an effect the other way counts as inactive or inconclusive; also: nearly all actives have a fitted effect of over 55% in size
#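 Fibril formation assay: tau K18 P301L at 15 uM with trace Alexa 594 label, heparin inducer 20 uM, pH 7 sodium acetate buffer, 37 C for 6 hr; endpoint ThT signal.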
# Tau FP inhib – qHTS for Inhibitors of Tau Fibril Formation, Fluorescence Polarization; AID 1468, 2008; Potency, µM (titrated, usually from 57.7 µM), for inactives: top-dose activity, negative = inhibition, actives largely listed as inhibitors; K18 P301L tau heparin fibrillization, Alexa594 FP, 6 h; Microtubule-associated protein tau (Homo sapiens), P10636; hit rate 0.39% among 280,000; active = well fitted curve in the direction sought with a large enough effect; inconclusive = small, poorly fitted or top-dose-only effect, or another doubt; inactive = no such curve, though single readings can be large; an effect the other way counts as inactive or inconclusive; also: nearly all actives have a fitted effect of over 55% in size
#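 Human K18 P301L fragment (15 uM unlabeled plus 0.24 uM Alexa 594-labeled) in 100 mM sodium acetate pH 7 with compound, aggregation induced by 20 uM heparin for 6 hr at 37 C. ThT (30 uM) added for 1 hr, then Alexa 594 FP read.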
# The depositor's hits bear a star; ? = inconclusive; nt = no result shown; [ ] = dose if it differs, or a comment. An excerpt weighted towards active compounds, which were near 9.9% of everything screened. Unless noted, calls follow the shape of the dose curve; as a rule, active = well fitted inhibition curve with a large enough effect (not every such curve was filed as active); inconclusive = small, poorly fitted or top-dose-only effect, or another doubt; inactive = no such curve, though single readings can be large or run the other way. Unless noted, % is scaled to controls: 0 for no effect and ±100 for the full control effect; potency is read from the fitted curve at half-maximal effect.
SMILES,JMJD2E inh,HPGD block,ALDH1A1 inh,Tau fluor cs,Tau ThT inhib,Tau FP inhib
CN(C)c1ccc(/C=N/NC(=O)c2ccc(NC(=O)c3ccccc3)cc2)cc1,?,nt,nt,?,1.6µM*,3%
O=C(c1ccco1)N1CCn2cccc2C1c1ccccc1 (stereo not given),?,nt,1.3µM*,-12%,-15%,-15%
COC(=O)C/C=C\[C@@H](C)[C@H]1C=C[C@H](O)[C@@H](CO)O1,nt,nt,13%[13.5 µM],-1%[11.6 µM],-2%[11.5 µM],-2%[11.6 µM]
Cc1cc(C(=O)COC(=O)Cc2n[nH]c(=O)c3ccccc23)c(C)n1-c1cccc(C(F)(F)F)c1,-16%,-24%,7.9µM*,-13%,?,8%
COc1cccc(-c2cc(=O)c3ccccc3o2)c1N,-1%,13µM*,?,?,16µM*,0%
O=c1oc2ccccc2c(NC(c2ccccc2)c2ccccc2)c1[N+](=O)[O-],5%,-15%,22µM*,?,-3%,4%
CCOc1ccc(NC(=O)CCNS(=O)(=O)c2cccc3nonc23)cc1,nt,nt,nt,-10%,-11%,0%
COc1ccc(SCCC(=O)NCc2ccncc2)cc1,-6%,nt,8%,-11%,-13%,-1%
N#Cc1c(-c2ccccc2Cl)cc(-c2ccccc2)[nH]c1=S,-19%,nt,10µM*,-3%,-9%,-3%
COc1cccc(C2=NOC(C(=O)N3CCc4ccccc4C3)C2)c1 (stereo not given),-9%,-27%,-3%,-7%,-9%,5%
COc1ccc(CNC(=O)c2cc(-c3ccco3)on2)cc1,-1%,-14%,3.5µM*,-5%,-8%,1%
O=C(CCc1ccc(O)cc1)c1c(O)cc(O)cc1O[C@H]1OC(CO)C(O)C(O)C1O (stereo not given in full),?,25µM*,-9%,-13%,?,-2%
COc1cc(NC(=S)N2CCN(c3ccccn3)CC2)c(OC)cc1Cl,2%,28µM*,?,0%,6%,0%
CCN1CCN(c2c(/C=C3\SC(=S)N(Cc4ccco4)C3=O)c(C)c(C#N)c(=O)n2C)CC1,13µM*,nt,nt,?,nt,-17%
Cc1cccc(-n2c(O)c(C=NC3CCS(=O)(=O)C3)c3ccccc3c2=O)c1 (stereo not given),-3%,-28%,16µM*,-1%,8%,-2%
COC(=O)c1ccccc1NC(=O)C1CC(=O)N(c2ccc(F)cc2)C1 (stereo not given),6%,-7%,1%,0%,-4%,2%
O=C(CSc1ccc(-c2ccccc2)nn1)N1CCN(c2ccccc2)CC1,-3%,-9%,22µM*,-10%,-11%,0%
Cc1sc2nc(CSc3nnnn3-c3ccc(Cl)cc3)[nH]c(=O)c2c1C,?,-15%,?,-16%,?,-2%
COC(=O)CSC1=C(C#N)C(c2ccc(C)o2)CC(=O)N1 (stereo not given),7%,nt,-3%,1%,-6%,6%
COc1ccc(C)cc1-n1nnnc1SCC(=O)N1CCC(C(=O)Nc2nccs2)CC1,4%,-15%,7.9µM*,8%,9%,-1%
Cc1cccn2c(=O)c(/C=C(\C#N)C(=O)NCc3ccccc3)c(N3CCC(C(N)=O)CC3)nc12,?,nt,nt,-27%,-14%,?
O=C(N/N=C/c1ccc(O)cc1)c1cccc(N/N=C/c2ccc(O)cc2)c1,-7%,nt,22µM*,14µM*[quencher],5µM*,5%
Cc1ccc(C(=O)OCC(=O)Nc2ccccc2)cc1NC(=O)c1ccco1,2%,-7%,-4%,-11%,-8%,-3%
Cc1ccc2oc3c(c(=O)c2c1)C(c1ccc(F)cc1)N(Cc1ccc2c(c1)OCO2)C3=O (stereo not given),nt,nt,nt,-1%,5%,2%
CC(C)c1ccc(NC(=O)CN2C=NS(=O)(=O)c3ccccc32)cc1,nt,nt,nt,13%,12%,?
COc1ccc(NC(=O)C(Cc2ccccc2)NS(=O)(=O)c2ccc3c(c2)oc(=O)n3C)c(OC)c1 (stereo not given),nt,nt,nt,4%,7%,-5%
Cc1cccc(-n2c(O)c(C=Nc3ccccc3O)c3ccccc3c2=O)n1,-6%,nt,nt,?,?,15%
COc1ccccc1NC(=S)N=Nc1c(O)[nH]c2ccc(Br)cc12,1%,nt,13%,?,?,-2%
Cc1nc2ncnn2c(C)c1CCC(=O)N1CCc2ccccc2C1,7%,-6%,2.2µM*,-4%,-8%,3%

# Bioassay records deposited in PubChem BioAssay by National Center for Advancing Translational Sciences (NCATS).
